Screening results from PubChem BioAssay.
ERG-DNA inh: blocks human ERG Ets domain binding to DNA | P11308 | fluorescence polarization, His-ERG Ets domain / labelled DNA | Potency, µM (titrated, usually from 76.9 µM), most hits filed as inhibitors | 0.028% of 370,000 active; active = well fitted inhibition curve with a large enough effect in the polarisation, with a control signal flat; inconclusive = small, poorly fitted or top-dose-only effect, or effect the other way, or a change in a side signal; inactive = no such curve, though single readings can be large or run the other way; the % refers to the polarisation;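 note: polarization taken with two DNA probes labelled with fluorescein and Texas red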
Target sequence (P11308 whole entry, looked up, the tested form may be a part): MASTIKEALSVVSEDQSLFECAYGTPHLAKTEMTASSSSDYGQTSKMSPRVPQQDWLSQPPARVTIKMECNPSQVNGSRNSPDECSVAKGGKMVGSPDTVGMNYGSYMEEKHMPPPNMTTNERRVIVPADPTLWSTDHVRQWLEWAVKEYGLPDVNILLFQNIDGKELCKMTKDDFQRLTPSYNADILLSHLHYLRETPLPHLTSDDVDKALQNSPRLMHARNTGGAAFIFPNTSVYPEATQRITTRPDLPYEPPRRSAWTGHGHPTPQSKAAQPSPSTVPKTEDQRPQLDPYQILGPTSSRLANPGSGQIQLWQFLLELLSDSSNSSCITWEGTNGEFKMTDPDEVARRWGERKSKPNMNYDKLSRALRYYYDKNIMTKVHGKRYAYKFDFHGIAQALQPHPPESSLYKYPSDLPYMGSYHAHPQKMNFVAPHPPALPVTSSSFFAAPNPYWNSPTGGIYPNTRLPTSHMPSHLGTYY
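His-tagged ERG Ets domain (1 uM in the protein solution; 300mM KCl, 50mM Tris-HCl, 1mM EDTA, 1mM DTT, pH 7.5) received compound, then a probe mix of 5 nM fluorescein-DNA and 100nM Texas-615-DNA. Fluorescence polarization was read for both dyes.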
TDP-43 yeast inh: inhibitors of TDP-43 toxicity in yeast; AID 652104; Potency, µM (doses to about 46.1 µM), hits mostly activators; TDP-43 expressing yeast growth rescue, BacTiter-Glo, 24 h; 1.8% of 410,000 active; note: nearly all actives have a fitted effect of over 50% in size
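Yeast cells expressing TDP-43 under galactose induction are exposed to compounds for 24 hr at 30 deg C. BacTiter-Glo luminescence measures growth, so protective compounds score as activators.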
Abeta rescue: A-beta toxicity reversal in yeast | Potency, µM (series often up to 46.1 µM), hits mostly activators | 0.063% of 410,000 active | yeast expressing A-beta42, growth rescue, OD600, 48 h; response scale: 0% DMSO, 100% iron-clioquinol control; note: nearly all actives have a fitted effect of over 55% in size
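Growth rescue measured by 600 nm absorbance after 48 h yeast culture at 30 C with compound. Values normalized between DMSO and an equimolar ferric chloride plus clioquinol control.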
Mito fusion yeast: mitochondrial division inhibition or fusion activation; S. cerevisiae fusion-defective mutant growth rescue, CellTiterGlo 48 h; Potency, µM (highest dose often 46.1 µM), hits mostly activators; 0.23% of 320,000 active; AID 485298; note: nearly all actives have a fitted effect of over 45% in size
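S. cerevisiae fusion-defective temperature-sensitive mutants (e.g. fzo1-1, mgm1-5) grown 48 h at 37C in YPEG (ethanol/glycerol non-fermentable) medium with 23 nl compound per well; growth rescue read as CellTiterGlo luminescence.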
aSyn yeast inh: rescues yeast growth from alpha-synuclein toxicity; AID 652106; 0.14% of 370,000 active; Yeast expressing alpha-synuclein, growth rescue, BacTiter-Glo, 24 h; Potency, µM (highest dose often 46.1 µM), hits mostly activators; note: nearly all actives have a fitted effect of over 65% in size
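Rescue of yeast growth: cells expressing toxic alpha-synuclein, induced in galactose at OD600 0.02, incubated with compound 24 h at 30 C. ATP luminescence quantified growth; inhibitors of toxicity appear as activators.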
FUS suppressor: rescues growth of FUS-expressing yeast; 0.24% of 390,000 active; Potency, µM (top dose mostly 76.6 µM), actives largely listed as activators; S. cerevisiae FUS-expressing, growth rescue, OD600, 24 h; note: nearly all actives have a fitted effect of over 55% in size
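FUS-expressing yeast, raffinose-pregrown, induced in 2% galactose minimal medium at OD 0.005; compounds in a dilution series, 24hr at 30C. Growth restoration read as absorbance at 600 nm. CP55940 positive control, DMSO negative.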
Numbers stand for hits; [ ] = another dose, or the depositor's remark. Only some compounds are listed: those with a hit (about 2.2% of all), similar ones and a draw of the others. Unless noted, calls come from the whole dose curve; as a rule, active = well fitted curve in the direction sought with a large enough effect; inconclusive = small, poorly fitted or top-dose-only effect, or another doubt; inactive = no such curve, though single readings can be large; an effect the other way counts as inactive or inconclusive.

For CCOC(=O)[C@H]1[C@H]2COc3ccc(Br)cc3[C@@H]2N2C(=O)c3cc(F)c(F)cc3NC(=O)[C@@]12C the results were ERG-DNA inh inactive, TDP-43 yeast inh inactive, Abeta rescue inactive, Mito fusion yeast inactive, aSyn yeast inh inactive and FUS suppressor 28.2µM.
`Cc1c(Cl)ccc2sc(N3CCN(C(=O)CS(=O)(=O)c4ccccc4)CC3)nc12` gave ERG-DNA inh inactive, TDP-43 yeast inh 18µM, Abeta rescue 13µM and FUS suppressor inconclusive.
`CC(c1ccccc1)N1CCn2c(nc3cc(NC(=O)NC4CCCCC4)ccc32)C1` (configuration not stated) gave ERG-DNA inh inactive, TDP-43 yeast inh inactive, Abeta rescue inactive, Mito fusion yeast inactive, aSyn yeast inh inactive and FUS suppressor 11.2µM.
`Cc1cccc(Nc2ncnc3onc(-c4cccc(Cl)c4)c23)c1C` gave ERG-DNA inh inactive, TDP-43 yeast inh 13µM, Abeta rescue inactive, Mito fusion yeast inactive, aSyn yeast inh inactive and FUS suppressor inconclusive.
`OC(c1ccccc1)c1nc(-c2cc3ccccc3o2)cs1` (configuration not stated) gave TDP-43 yeast inh 14µM, Abeta rescue inactive, aSyn yeast inh inactive and FUS suppressor inactive.
Screening Cc1ccc2c(c1)N(S(=O)(=O)c1ccc(CN3C(=O)c4cccnc4C3=O)cc1)CCO2 returned ERG-DNA inh inactive, TDP-43 yeast inh inactive, Abeta rescue inactive, Mito fusion yeast 11µM, aSyn yeast inh inactive and FUS suppressor inactive.
`Cc1cccc(NC(=O)CSc2nnc(-c3ccccc3)n2N)c1` gave ERG-DNA inh inactive, TDP-43 yeast inh inactive, Abeta rescue inactive, Mito fusion yeast inactive, aSyn yeast inh inactive and FUS suppressor inactive.
CCn1c(=O)c(-c2cc(=O)[nH][nH]2)c(O)c2ccccc21 was read as ERG-DNA inh inactive, TDP-43 yeast inh inactive, Abeta rescue inactive, Mito fusion yeast inactive, aSyn yeast inh inactive and FUS suppressor 32µM.
NC(Cc1ccc(Cl)cc1)c1csc(NC(=O)NCCc2ccccc2)n1 (configuration not stated) was read as TDP-43 yeast inh inactive, Abeta rescue inactive, aSyn yeast inh inactive and FUS suppressor inactive.
CCN(CC)C(=S)SCC(=O)c1ccc(F)cc1 was read as ERG-DNA inh inactive, TDP-43 yeast inh inconclusive, Abeta rescue inactive, Mito fusion yeast inactive, aSyn yeast inh inactive and FUS suppressor inactive.
For CCc1ccc(CNC(=O)CCCn2ccc3cc(S(=O)(=O)N4CCCC4)ccc32)cc1 the results were ERG-DNA inh inactive, TDP-43 yeast inh inactive, Abeta rescue inactive and FUS suppressor inactive.
For CCOc1ccc(N=C2SC(C(=O)Nc3ccccc3C#N)C(N)=C2C(=O)Nc2ccc(Cl)cc2)cc1 (configuration not stated) the results were ERG-DNA inh inactive, TDP-43 yeast inh inactive, Abeta rescue inactive, Mito fusion yeast inactive, aSyn yeast inh inactive and FUS suppressor 35.5µM.
`CN(/N=C/c1ccc(O)cc1O)c1ncc(C(F)(F)F)cc1Cl` gave ERG-DNA inh inactive, TDP-43 yeast inh 35µM, Abeta rescue inconclusive, Mito fusion yeast inactive, aSyn yeast inh inactive and FUS suppressor inactive.
Screening Cc1ccc(OCc2cc(C(=O)N3CCCCCCC3)no2)cc1C returned ERG-DNA inh inactive, TDP-43 yeast inh inactive, Abeta rescue inactive, Mito fusion yeast inactive, aSyn yeast inh inactive and FUS suppressor inactive.
O[C@H](COc1ccc(Cl)cc1)CN1CCC(C(O)(c2ccccc2)c2ccccc2)CC1 was read as FUS suppressor inactive.
CC(C)NC(=O)C(=O)Nc1ccc2c(c1)N(S(=O)(=O)c1cccs1)CCC2 was read as ERG-DNA inh inactive, TDP-43 yeast inh inactive, Abeta rescue inactive, Mito fusion yeast inactive, aSyn yeast inh inactive and FUS suppressor inactive.
`O=C(COc1ccccc1)N1CCN(c2ncnc3c2cnn3-c2ccccc2)CC1` gave ERG-DNA inh inactive, TDP-43 yeast inh 14.1µM, Abeta rescue inactive, Mito fusion yeast inactive, aSyn yeast inh inactive and FUS suppressor inactive.
For COc1ccc(NC(=O)c2ccc(-c3ccccc3C(F)(F)F)o2)cc1 the results were ERG-DNA inh inactive, TDP-43 yeast inh 13µM, Abeta rescue inactive, Mito fusion yeast inconclusive, aSyn yeast inh inactive and FUS suppressor inactive.
